Among all 360,000 compounds or so, about 2,300 (0.64%) were called active.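 Rule for the calls: active = compounds giving at least 50% protection of heart cells from peroxide-induced death in the single-dose screen, raw or plate-pattern-corrected value; inactive = the rest.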 Many of the other results were omitted from the sample, so actives are more common in it than they were.
assay: H9c2 cardiomyocyte survival under peroxide injury – uHTS, H9c2 cells, ATPLite luminescence, primary screen (AID 588492); conditions: H9c2 cardiomyocytes, 2 h, at 20 µM, stronger effect = higher value;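 note: 0% = DMSO wells with peroxide and 100% = DMSO wells without peroxide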

SMILES	protection from H2O2 cell death
Cc1ccc(C(=O)N(CC(=O)NC2CCCC2)c2ccc(F)cc2)s1	-2.3% (inactive)
C[C@H]1Cn2cnc(C(=O)N[C@@H](Cc3c[nH]c4ccccc34)C(=O)OC(C)(C)C)c2C(=O)N1	99.5% (active)
CCC(C)(C)NC(=O)C(c1cccc(OC)c1OC)N(CC(C)C)C(=O)CCC(=O)Nc1cc(C)on1 (configuration not stated)	1.2% (inactive)
C/C(=N\NC(=O)c1cccc([N+](=O)[O-])c1)c1cccnc1	9.5% (inactive)
CC12CCC(=O)N1C(C(=O)Nc1ccc(F)c(F)c1F)CS2 (configuration not stated)	0.6% (inactive)
CCCC(=O)NC(Nc1ccccc1OC)C(Cl)(Cl)Cl (configuration not stated)	3% (inactive)
Cc1ccc(Cl)cc1NC(=O)C1CCCN(c2cnccn2)C1 (configuration not stated)	1.6% (inactive)
COC(=O)c1ccc(C(NC(=O)OCc2ccccc2)/C(F)=C/[C@@H](C)C(=O)O)cc1 (some centres not stated)	1.8% (inactive)
CC(=O)Nc1cccc(-c2cc(NC(C)=O)c3ncc(-c4ccccc4)n3c2)c1	57.6% (active)
C[C@@H]1CC[C@]2(O[C@@H](CCO)C[C@H](O)[C@H]2O)O1	-5.8% (inactive)
CCCCC(=O)NC(c1ccc(OC)c(OC)c1)c1ccc2cccnc2c1O (configuration not stated)	36.9% (inactive)
CCCCNc1ccc(C(=O)Nc2cccc(C)n2)cc1[N+](=O)[O-]	-6% (inactive)
CCOc1ccc(-c2ccc(SCC(=O)N3CCOCC3)nn2)cc1	-13.9% (inactive)
Cc1[nH]n(-c2cccc(Cl)c2)c(=O)c1/C=N/n1c(C)nc2ccccc2c1=O	50.4% (active)
Cc1ccc(S(=O)(=O)N(C)CC(=O)OCC(=O)Nc2ccccc2)cc1	-0.1% (inactive)
O=C(CN1CCN(S(=O)(=O)c2cc(Cl)ccc2Cl)CC1)c1ccc(O)c(O)c1	55.1% (active)
O=C(CCN1C(=O)C2C3C=CC(C3)C2C1=O)Nc1ccccc1F (configuration not stated)	-1.8% (inactive)
O=C1N[C@H](Cc2c[nH]c3ccccc23)COC(=O)[C@H](Cc2ccc(F)cc2)C/C=C\C[C@H]1CC(=O)N(CCO)Cc1ccccc1	51.5% (active)
O=C(COC(=O)c1ccc(S(=O)(=O)N2CCCCCC2)cc1)Nc1ccccc1C(F)(F)F	2.5% (inactive)
Cc1c(CC(=O)N2CCN(C(=O)C3COc4ccccc4O3)CC2)c(=O)oc2c(O)c(O)ccc12 (configuration not stated)	61.9% (active)
COc1ccccc1C(=O)NC(CCSC)C(=O)NNC(=O)c1ccccc1C (configuration not stated)	4.9% (inactive)

SMILES	protection from H2O2 cell death
COc1ccc2[nH]c(=O)c(CN(Cc3cccnc3)S(=O)(=O)c3ccccc3F)cc2c1	60.7% (active)
COc1cc(N=Cc2c(O)[nH]c3ccccc23)cc(OC)c1OC	69.8% (active)
Cc1cccnc1C(NC(=O)C1CCN(Cc2ccc(Cl)c(Cl)c2)CC1)c1ccc(Cl)cc1 (configuration not stated)	4.5% (inactive)
Cn1c(C(=O)NCCc2ccsc2)cc2c(=O)n(C)c3ccccc3c21	96.5% (active)
Nc1ccc2nc3c(=O)[nH]c(=S)[nH]c3nc2c1	-6.1% (inactive)
COc1ccc(Cl)cc1S(=O)(=O)N1CCN(CC(=O)C(C)(C)C)CC1	-8.8% (inactive)
CC(=O)Nc1cccc(-c2nc3ccccc3s2)c1C	-3.3% (inactive)
CC(C)c1nnc(NC(=O)CCC(=O)N2CCN(c3cccc(Cl)c3)CC2)s1	-2.1% (inactive)
Cc1ccc(OCCNC(=O)CCNS(=O)(=O)c2ccc(Br)cc2)cc1	-2.6% (inactive)
O=C(CCN1CCCCC1)Nc1ccc(F)c(F)c1	0.6% (inactive)
COc1ccc(N2C(=O)CNC2=S)cc1	5.9% (inactive)
COCc1c(C(=O)N/N=C\c2cccnc2)nnn1-c1nonc1N	-0.9% (inactive)
COc1ccc(/C=C2/S/C(=N/N=C3\CC4CCC3(C)C4(C)C)NC2=O)cc1 (configuration not stated)	-7.9% (inactive)
Cc1ccc(C(=O)OCC(=O)NC2CCCCCCC2)cc1C	-0.9% (inactive)
O=Cc1c(N2CCN(c3cccc(Cl)c3)CC2)nc2ccccn2c1=O	42.7% (inactive)
COc1ccc2[nH]c(=O)c(CN(CC3CCCO3)C(=O)Nc3ccccc3)cc2c1 (configuration not stated)	11.7% (inactive)
OCC1(Cc2ccccc2C(F)(F)F)CCN(Cc2cccc3cnccc23)CC1	-2.8% (inactive)
COc1ccc(C(=O)COC(=O)c2ccc([N+](=O)[O-])s2)cc1OC	61.6% (active)
CS(=O)(=O)N1CCc2nc(-c3ccccc3)sc2C1	-1.4% (inactive)
NC(=O)c1ccccc1N=Cc1ccc2ccccc2c1	0.6% (inactive)
COc1ccc(CC(=O)N/N=C(\C)c2ccccn2)cc1	89.5% (active)

SMILES	protection from H2O2 cell death
Cn1c2c(c(=O)n(C)c1=O)C1c3ccccc3OCC1C(C)(C)O2 (configuration not stated)	11% (inactive)
COc1ccc(NC(=O)CCS(=O)(=O)c2cc3c(cc2Cl)NC(=O)CO3)cc1OC	7.8% (inactive)
CCN(CC)Cc1nc2sc(C)c(C)c2c(=O)[nH]1	12.4% (inactive)
CCN1C(=O)[C@@H]2[C@@H]3CN(S(=O)(=O)c4ccccc4C)[C@@H](c4ccc(Cl)cc4)[C@@H]3C(=O)C[C@@H]2C1=O	8.3% (inactive)
CCNC(=O)C1(C)CCCN1C(=O)c1ccc(N(C)C)cc1 (configuration not stated)	0.7% (inactive)
N=c1ccn(CC(=O)NC(N)=O)c2ccccc12	4.5% (inactive)
O=C1OC[C@@H]2CCCN2C(=O)[C@H](CC(=O)N(CCO)Cc2ccccc2)C/C=C\CC[C@@H]1Cc1ccc(F)cc1	2.9% (inactive)
COc1cc(-c2nnc(NC(=O)C3=COCCO3)o2)cc(OC)c1OC	-5.7% (inactive)
Cc1ccc(NC(=O)C2CC2c2ccccc2)cc1 (configuration not stated)	-6.9% (inactive)
CCN(CC)c1ccc(S(=O)(=O)N2CCCCC2)cc1NC(=O)C1=COCCO1	-3.5% (inactive)
O=C(CSc1ncn[nH]1)Nc1nc2c(F)c(F)c(F)cc2s1	-1.5% (inactive)
O=C(CSc1cccc2cccnc12)N/N=C/c1cccnc1	-2.6% (inactive)
O=C(Nc1ccc(Cl)cc1)c1cccc(OC(=S)N2CCOCC2)c1	-15.8% (inactive)
Cc1nc(NC(=O)c2ccc3c(c2)OCCO3)ccc1Br	-4.4% (inactive)
O=C(COC(=O)Cn1[nH]c(=O)c2ccccc2c1=O)Nc1c(Cl)cccc1C(F)(F)F	88.6% (active)
COc1ccc(S(=O)(=O)N2CCN(C(=S)NCC3CCCO3)CC2)cc1OC (configuration not stated)	-4.4% (inactive)
CCOc1cc(N2CCOCC2)c(OCC)cc1NC(=O)C1=NN(c2cccc(C)c2)C(=O)CC1	15.6% (inactive)
Cc1cc(C)cc(NC(=O)Cn2cnc3c(nnn3Cc3ccc(F)cc3)c2=O)c1	0.7% (inactive)
c1ccc(CCc2ccccn2)cc1	-1.9% (inactive)
Cc1ccc(S(=O)(=O)NCCC(=O)NNC(=O)C2COc3ccccc3O2)cc1 (configuration not stated)	-3.1% (inactive)
